Reference: PubChem BioAssay (Tox21)
Records with an inconclusive call do not appear. A call without a number means that no potency is given here. The source made the active and inactive calls. The call rests on the fitted dose curve; in most records, active means well fitted activation curve with a large enough effect in the repeat runs; inconclusive means weak or mixed curves; inactive means no such curve, though single readings can be large or run the other way.

Test: qHTS assay for small molecules that induce genotoxicity in human embryonic kidney cells expressing luciferase-tagged ATAD5 (AID 651632); further: nearly all actives have a fitted effect of over 15% in size
Details: HEK293T ATAD5-luciferase induction, 16 h; series mostly up to 83.3 µM
From the text: U.S. Tox21 Program National Center for Advancing Translational Sciences [NCATS] NIH Chemical Genomics Center [NCGC] U.S. Environmental Protection Agency [EPA] National Institutes of Environmental Health Sciences [NIEHS] National Toxicology Program [NTP] U.S. Food and Drug Administration [FDA] Tox21 Assay Overview: As cancer cells divide rapidly and during every cell division they need to duplicate their genome by DNA replication. The failure to do so results in the cancer cell death. Based on this concept, many chemotherapeutic agents were developed but have limitations such as low efficacy and severe side effects etc. A new cell based assay was developed to find the compounds that effectively block DNA replication either by directly damaging DNA or by inhibiting other cellular mechanisms. Enhanced Level of Genome Instability Gene 1 (ELG1; human ATAD5) protein levels increase in response to various types of DNA damage. Using a luciferase reporter-gene tagged with ATAD5, a cell-based assay [developed by Kyungjae Myung, NHGRI, NIH] was used to measure the induction of ATAD5 in human embryonic kidney cells (HEK293T). So, increase in luciferase activity can be used to identify the compounds that cause genetic stress.
Tox21 Assay Protocol Summary: For genotoxicity screening, 2,000 cells in 5 uL/well were dispensed into white, solid-bottom 1536-well plates using a Multidrop Combi (Thermo Scientific) dispenser. Following transfer of 23 nL compound or DMSO vehicle by a pin tool, the plates were incubated 16 hr at 37C and 5% CO2. 5 ul Amplite (AAT Bioquest, Inc.) was then added to each plate and following 30 min incubation at room temperature, luciferase activity was quantified on a ViewLux CCD-based plate reader.
Potency means the concentration at half of the fitted maximal effect.

Row | SMILES | Potency
1 | CCCCCCCCCCCCCCCCCC(=O)OCC(CC)CCCC (stereo not given) | inactive
2 | CCC(CO)(CO)CO | inactive
3 | CC(C)CC(O)CC(C)C | inactive
4 | BrC(Br)C(Br)Br | inactive
5 | NC(=O)c1ccccc1[N+](=O)[O-] | inactive
6 | C[C@H](CS)C(=O)N1CCC[C@H]1C(=O)O | inactive
7 | C1=CCC2CC=CC2C1 (stereo not given) | inactive
8 | C1CCCCC1 | inactive
9 | CO[C@@H]1[C@@H](OC)[C@H](C)[C@@](O)(CC(=O)O)O[C@H]1[C@H](C)[C@H]1O[C@@]2(CC[C@@](C)([C@H]3CC[C@@](C)([C@@H]4O[C@@H]([C@H]5O[C@](C)(O)[C@H](C)C[C@@H]5C)C[C@@H]4OC4C[C@H](OC)[C@@H](OC)[C@H](C)O4)O3)O2)C[C@H](O)[C@H]1C (stereo not given in full) | inactive
10 | CCN(CC)c1cccc(O)c1 | inactive
11 | CCCCCCCC(=O)Oc1c(Br)cc(C#N)cc1Br | inactive
12 | O=C(C(=O)c1ccco1)c1ccco1 | inactive
13 | O=C(Oc1ccccc1)c1ccc2ccccc2c1O | 9.69 µM (active)
14 | CC1=CC[C@@]23C[C@@H]1C(C)(C)[C@@H]2CC[C@H]3C | inactive
15 | CCN(CC)CCOc1ccccc1C(=O)CCc1ccccc1 | inactive
16 | CCO[Si](C)(CCCOCC1CO1)OCC (stereo not given) | inactive
17 | COC(=O)C1=C(C)NC(C)=C(C(=O)OC(C)(C)CN(C)CCC(c2ccccc2)c2ccccc2)C1c1cccc([N+](=O)[O-])c1 (stereo not given) | inactive
18 | CC1CCc2nccnc21 (stereo not given) | inactive
19 | Cc1ccc(NC(=O)N(C)C)cc1NC(=O)N(C)C | inactive
20 | CCCC(=O)OC(=O)CCC | inactive

Row | SMILES | Potency
21 | CCCCCCCCCCCC(=O)OCC(O)CO (stereo not given) | inactive
22 | O=C(O)CNC(=O)c1ccccc1I | inactive
23 | CC1CCCC(=O)C1=O (stereo not given) | inactive
24 | CC(=O)OC(C)C[N+](C)(C)C (stereo not given) | inactive
25 | O=C1[C@@H]2[C@H]3CC[C@H](C3)[C@@H]2C(=O)N1CCCCN1CCN(c2ncccn2)CC1 | inactive
26 | COc1ccc(CCN(C)CCCN2CCc3cc(OC)c(OC)cc3CC2=O)cc1OC | inactive
27 | CC(=O)OCCC(C)CC(C)(C)C (stereo not given) | inactive
28 | COc1cc(S(=O)(=O)Nc2ccccc2)c(OC)cc1N | inactive
29 | CN(C)CC/C=C1\c2ccccc2Sc2ccc(Cl)cc21 | inactive
30 | O=C(CCS)OCC(COC(=O)CCS)(COC(=O)CCS)COC(=O)CCS | inactive
31 | CC(C)(C)C(O)/C=C/c1ccc2c(c1)OCO2 (stereo not given) | inactive
32 | CC[C@H]1OC(=O)[C@H](C)[C@@H](O[C@H]2C[C@@](C)(OC)[C@@H](O)[C@H](C)O2)[C@H](C)[C@@H](O[C@@H]2O[C@H](C)C[C@H](N(C)C)[C@H]2O)[C@](C)(O)C[C@@H](C)CN(C)[C@H](C)[C@@H](O)[C@]1(C)O | inactive
33 | COc1cc(C(C)=O)ccc1OCCCN1CCC(c2noc3cc(F)ccc23)CC1 | inactive
34 | O=[N+]([O-])C1(Br)COCOC1 | inactive
35 | CCCCC[C@H](O)/C=C/[C@H]1[C@H](O)CC(=O)[C@@H]1C/C=C\CCCC(=O)O | inactive
36 | CCCCCCCC(=O)OCCCCCC | inactive
37 | CCSC(=O)N(CC)CC | inactive
38 | CC(=O)NNC(C)=O | inactive
39 | COc1ccc(C)cc1 | inactive
40 | CC(C)N(C)C | inactive
